Test results published in ChEMBL document CHEMBL4513156, “CO-ADD screening of NCPRI (Romania) compounds”.
Measured potencies and affinities stand elsewhere.

Assays:
[1] = system: Klebsiella pneumoniae; conditions: Concentration 32 ug.mL-1; ASSAY_TEST Inhibition of Bacterial Growth; detection method Absorption (OD600); MEDIA CAMHB; plate type 384well; NBS; CORNING #3640; time 18 hr
[2] = system: Candida albicans; conditions: 32 ug/mL
[3] = system: Cryptococcus neoformans; conditions: Concentration 32 ug.mL-1; ASSAY_TEST Inhibition of Fungal Growth; detection method Resazurin; Absorption (OD600-OD570); plate type 384well; NBS; CORNING #3640

Row | Compound | Inhibition [1] [%] | Inhibition [2] [%] | Inhibition [3] [%]
1 | O=C(NN=CC[C@H]1[C@H](CO)[C@@H](O)C[C@H]1O)c1ccncc1 | 13.38 | 0.85 | -70.97
2 | NNC(=O)c1ccncc1 [ISONIAZID] | 18.82 | 0.98 | -55.93
3 | COC(=O)CCCCCC[C@@H]1[C@@H](/C=N/NC(=O)c2ccncc2)[C@H](OC(=O)c2ccccc2)C[C@@H]1O | 15.74 | 0.87 | -95.25
4 | O=C(NN=CC[C@@H]1[C@@H](COC2CCCCO2)[C@H](OC2CCCCO2)C[C@@H]1O)c1ccncc1 (some centres undefined) | 4.99 | 1.39 | -44.06
5 | COC(=O)CCCCCC[C@@H]1[C@@H](/C=N/NC(=O)c2ccncc2)[C@H](O)C[C@@H]1O | 5.87 | 0.11 | -95.51
6 | O=C(N/N=C1/C[C@@H]2[C@H](C1)[C@H](OC(=O)c1ccccc1)C[C@@H]2OC(=O)c1ccccc1)c1ccncc1 | 10.86 | 16.2 | -110.81
7 | O=C(N/N=C1\C[C@@H]2[C@H](COC(c3ccccc3)(c3ccccc3)c3ccccc3)C[C@H](CO)[C@@H]2C1)c1ccncc1 | 2.31 | 12.2 | -65.69
8 | CC(C)(C)[Si](C)(C)O[C@H](/C=C/[C@@H]1[C@@H](CC=NNC(=O)c2ccncc2)[C@@H](O)C[C@H]1O[Si](C)(C)C(C)(C)C)CCc1ccccc1 | 11.71 | 0.84 | -66.75
9 | O=C(NNC(=O)[C@@H]1C[C@H](C(=O)O)[C@@H]2CCC[C@@H]21)c1ccncc1 | 17.49 | 2.57 | -51.45
10 | CC(C)(C)[Si](C)(C)OCC1C2C[C@H]3C1[C@@H]3/C2=N/NC(=O)c1ccncc1 (some centres undefined) | 15.16 | -2 | -48.28
11 | O=C(NNC(=O)c1ccc([N+](=O)[O-])cc1C(=O)O)c1ccncc1 | 17.92 | 3.64 | -51.18
12 | O=C(N/N=C/C[C@@H]1[C@@H](/C=C/[C@@H](O)COc2ccccc2)[C@H](O)C[C@@H]1O)c1ccncc1 | 13.01 | 0.82 | -89.18
13 | O=C(N/N=C/C[C@@H]1[C@@H](CO)[C@H](O)C[C@@H]1O)c1ccncc1 | 16.63 | 0.37 | -75.19
14 | O=C(N/N=C/[C@@H]1C[C@H](CO)[C@@H]2CCC[C@@H]21)c1ccncc1 | 17.88 | 0.02 | -36.93
15 | O=C(NN=C[C@H]1[C@@H]2CCO[C@@H]2C[C@@H]1O)c1ccncc1 | 9.72 | 2.27 | -54.08
16 | O=C(NN=CC[C@@H]1[C@@H](/C=C/[C@@H](O)CCc2ccccc2)[C@H](OC(=O)c2ccccc2)C[C@@H]1O)c1ccncc1 | 14.41 | 5.97 | -72.55
17 | O=C(N/N=C1/C2C[C@H]3C(C2C(=O)O)[C@@H]13)c1ccncc1 (some centres undefined) | 8.85 | 0.22 | -16.35
18 | O=C(ON/N=C/[C@@H]1[C@@H]2C[C@H](Cl)[C@H]1C[C@H]2O)c1ccncc1 | 14.1 | 5.82 | -97.88
